In PubChem BioAssay (Tox21):
Several values for one entry are separate records, joined by “and”; a condition that tells them apart may be missing. Equal values may be shown once. Results filed as inconclusive are left out. A call without a number means that no potency is given here. Some compounds were tested as several samples or in several runs, with calls that do not always agree. Activity calls are given as the source filed them. Unless noted, calls follow the shape of the dose curve; as a rule, active = well fitted curve in the direction sought with a large enough effect in the repeat runs; inconclusive = weak or mixed curves; inactive = no such curve, though single readings can be large; an effect the other way counts as inactive or inconclusive.

What was measured:
[1] = qHTS assay to identify small molecule antagonists of the androgen receptor (AR) signaling pathway using the MDA cell line in the presence of 0.5 nM R1881 - cell viability counter screen (AID 1259242); also: nearly all actives have a fitted effect of over 45% in size; also: potency is read from the fitted curve at half-maximal effect
In short: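 Viability of MDA-kb2 cells was multiplexed with the luciferase AR readout; after 16 hr with compounds and R1881 at 0.5 nM final, CellTiter-Fluor fluorescence was recorded.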

[2] = molecular target: Estrogen receptor (Homo sapiens) (UniProt P03372); experiment: qHTS assay to identify small molecule antagonists of the estrogen receptor alpha (ER-alpha) signaling pathway using the BG1 cell line in the presence of 0.1 nM 17-beta-estradiol (AID 1259244); also: nearly all actives have a fitted effect of over 50% in size; also: potency is read from the fitted curve at half-maximal effect
Sequence of Estrogen receptor (Homo sapiens) (P03372 whole entry, looked up): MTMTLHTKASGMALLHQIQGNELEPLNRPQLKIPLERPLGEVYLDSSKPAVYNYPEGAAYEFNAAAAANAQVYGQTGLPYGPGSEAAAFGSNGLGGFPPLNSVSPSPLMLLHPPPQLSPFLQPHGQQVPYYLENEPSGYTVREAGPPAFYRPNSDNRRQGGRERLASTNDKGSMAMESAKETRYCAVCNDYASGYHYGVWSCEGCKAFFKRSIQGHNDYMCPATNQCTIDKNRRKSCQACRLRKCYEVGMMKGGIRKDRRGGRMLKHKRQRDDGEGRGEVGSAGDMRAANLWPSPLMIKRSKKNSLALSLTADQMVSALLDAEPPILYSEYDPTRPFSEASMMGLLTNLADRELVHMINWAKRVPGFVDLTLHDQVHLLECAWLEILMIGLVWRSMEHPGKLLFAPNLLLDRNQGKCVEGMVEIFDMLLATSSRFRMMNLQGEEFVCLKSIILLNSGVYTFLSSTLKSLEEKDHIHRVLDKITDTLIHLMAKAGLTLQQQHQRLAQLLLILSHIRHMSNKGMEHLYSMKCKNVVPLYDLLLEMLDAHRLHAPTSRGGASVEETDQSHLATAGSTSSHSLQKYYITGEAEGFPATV
In short: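 Estradiol at 0.1 nM (final) stimulates the endogenous ER-alpha of VM7Luc4E2 cells carrying an ERE-driven luciferase; compounds are co-incubated 22 h at 37C and luciferase output quantified by luminescence.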

[3] = qHTS assay to identify small molecule HDAC inhibitors (AID 1259364);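 also: wild-type HCT-116 cells with endogenous class I/II HDAC activity; top concentration of the series differs between compounds; nearly all actives have a fitted effect of over 45% in size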
In short: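 Read-out: luminescence of HDAC-Glo I/II reagent, 30 min RT, reflecting class I/II deacetylase activity in whole HCT-116 cells pre-exposed 2 h to DMSO-dissolved compounds.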

[4] = qHTS assay to identify small molecule HDAC inhibitors - cell viability counter screen (AID 1259365); also: nearly all actives have a fitted effect of over 50% in size; also: potency is read from the fitted curve at half-maximal effect
In short: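 HCT-116 wild-type, overnight attachment; 2hr drug exposure, 37C; CellTiter-Glo luminescent ATP readout after 30min RT.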

[5] = qHTS assay to identify small molecule agonists of the sonic hedgehog signaling (Shh) pathway - cell viability counter screen (AID 1259366); also: nearly all actives have a fitted effect of over 50% in size; also: potency is read from the fitted curve at half-maximal effect
In short: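 Compounds in DMSO were pin-transferred onto 3T3 Gli1-Luc cells that had settled 4hr; plates then stood 24hr at 37C and 5% CO2. One hour before the end, CellTiter-Fluor was added and fluorescence recorded.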

[6] = qHTS assay to identify small molecule antagonists of the sonic hedgehog signaling (Shh) pathway (AID 1259369; calls by dose curve; also: nearly all actives have a fitted effect of over 45% in size; also: potency is read from the fitted curve at half-maximal effect)
In short: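 For antagonist detection, the reporter line received test compounds together with conditioned medium, incubated 24hr at 37 C, 5% CO2, then luminescence was recorded following 30min room-temperature luciferase reagent incubation.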

[7] = qHTS assay to identify small molecule agonists of the sonic hedgehog signaling (Shh) pathway (AID 1259368; calls by dose curve;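 also: NIH/3T3-derived 3T3Gli1-Luc cells carrying a stable Gli1-driven firefly luciferase reporter; series mostly up to about 92 µM; nearly all actives have a fitted effect of over 15% in size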)
In short: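 A Gli1 transcriptional response element controlled firefly luciferase in 3T3Gli1-Luc cells. Compounds and a positive control were added 4 hr after plating, and cells were incubated a further 24 hr at 37 C before luminescence detection.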

[8] = qHTS assay to identify small molecule antagonists of the sonic hedgehog signaling (Shh) pathway - cell viability counter screen (AID 1259367); also: nearly all actives have a fitted effect of over 55% in size; also: potency is read from the fitted curve at half-maximal effect
In short: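 Using CellTiter-Fluor, viability of Gli1-Luc reporter 3T3 cells is read by fluorescence in the wells used for the Shh luciferase assay. Treatment lasts 23 hr with conditioned medium, then reagent 1 hr at 37C.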

[9] = qHTS assay to identify small molecule phospholipidosis (PLD) inducers (AID 1259344; active = well fitted curve in the direction sought with a large enough effect; an effect the other way counts as inactive or inconclusive)
In short: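 Fluorescent phospholipid staining (LipidTOX Red) measured by automated microscopy in fixed HepG2 cells after 24 h treatment; nuclei counterstained with Hoechst 33342; amiodarone as reference inducer.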

Question: With `N#CCc1ccc(Cl)cc1` as the compound, how does the Potency [1] read?
Answer: inactive

Question: What about the Potency [2] of the same compound?
Answer: inactive

Question: And the Potency [3]?
Answer: inactive

Question: What about the Potency [4] of the same compound?
Answer: inactive

Question: What about the Potency [5] of the same compound?
Answer: inactive

Question: And the Potency [6]?
Answer: inactive

Question: With `BrCBr` as the compound, how does the Potency [1] read?
Answer: inactive

Question: And the Potency [2]?
Answer: inactive

Question: And the Potency [3]?
Answer: inactive

Question: What about the Potency [4] of the same compound?
Answer: inactive

Question: What about the Potency [5] of the same compound?
Answer: inactive

Question: What about the Potency [7] of the same compound?
Answer: inactive

Question: What about the Potency [6] of the same compound?
Answer: inactive

Question: With `Nc1ccc(Cl)cc1C(=O)c1ccccc1` as the compound, how does the Potency [1] read?
Answer: inactive

Question: And the Potency [2]?
Answer: inactive

Question: And the Potency [3]?
Answer: inactive

Question: And the Potency [4]?
Answer: inactive

Question: What about the Potency [5] of the same compound?
Answer: inactive

Question: What about the Potency [7] of the same compound?
Answer: inactive

Question: With `CC(C)OC(=S)S` as the compound, how does the Potency [1] read?
Answer: inactive

Question: What about the Potency [2] of the same compound?
Answer: inactive

Question: What about the Potency [3] of the same compound?
Answer: inactive

Question: What about the Potency [4] of the same compound?
Answer: inactive

Question: And the Potency [5]?
Answer: 30600 nM (active)

Question: And the Potency [8]?
Answer: 61100 nM (active)

Question: What about the Potency [7] of the same compound?
Answer: inactive

Question: With `CC(C)CCCCCCCOP(=O)(Oc1ccccc1)Oc1ccccc1` as the compound, how does the Potency [1] read?
Answer: inactive

Question: What about the Potency [2] of the same compound?
Answer: inactive

Question: And the Potency [3]?
Answer: inactive

Question: And the Potency [4]?
Answer: inactive

Question: What about the Potency [5] of the same compound?
Answer: inactive

Question: What about the Potency [8] of the same compound?
Answer: inactive

Question: And the Potency [7]?
Answer: inactive

Question: Which results are given for `ClCc1ccccc1CCl`?
Answer: Potency [1]: inactive; Potency [2]: inactive; Potency [3]: inactive; Potency [4]: inactive; Potency [5]: inactive; Potency [7]: inactive

Question: With `ClCCN1CCOCC1` as the compound, how does the Potency [1] read?
Answer: inactive

Question: And the Potency [2]?
Answer: inactive

Question: What about the Potency [3] of the same compound?
Answer: inactive

Question: What about the Potency [4] of the same compound?
Answer: inactive

Question: And the Potency [5]?
Answer: inactive

Question: And the Potency [8]?
Answer: inactive

Question: And the Potency [7]?
Answer: inactive

Question: And the Potency [6]?
Answer: inactive

Question: For `COc1cc(C=O)cc2c1[C@H](COC(N)=O)[C@]1(OC(C)=O)ON2C[C@H]2[C@@H]1N2C(C)=O`, which Potency [1] is on record?
Answer: inactive

Question: And the Potency [2]?
Answer: 154 nM (active)

Question: And the Potency [3]?
Answer: inactive

Question: What about the Potency [4] of the same compound?
Answer: inactive

Question: What about the Potency [5] of the same compound?
Answer: 6110 nM (active)

Question: What about the Potency [7] of the same compound?
Answer: inactive

Question: Which Potency [1] does the source give for `Fc1ccc(Oc2ccnc3cc(Cl)cc(Cl)c23)cc1` here?
Answer: inactive

Question: And the Potency [2]?
Answer: inactive

Question: What about the Potency [3] of the same compound?
Answer: inactive

Question: What about the Potency [4] of the same compound?
Answer: inactive

Question: And the Potency [5]?
Answer: inactive

Question: What about the Potency [8] of the same compound?
Answer: inactive

Question: And the Potency [7]?
Answer: inactive

Question: For `CC(c1ccc(O)cc1)c1ccc(O)cc1`, which Potency [1] is on record?
Answer: inactive

Question: What about the Potency [2] of the same compound?
Answer: inactive

Question: And the Potency [3]?
Answer: inactive

Question: And the Potency [4]?
Answer: inactive

Question: And the Potency [5]?
Answer: inactive and 61.1 µM (active)

Question: And the Potency [8]?
Answer: inactive

Question: What about the Potency [7] of the same compound?
Answer: inactive

Question: And the Potency [6]?
Answer: 22.8 µM (active) and inactive

Question: What does the source list for `CC(C)CCCCCOC(=O)c1ccccc1C(=O)OCCCCCC(C)C`?
Answer: Potency [1]: inactive; Potency [2]: inactive; Potency [3]: inactive; Potency [4]: inactive; Potency [5]: inactive; Potency [8]: inactive; Potency [7]: inactive

Question: Which results are given for `CCCN(CCC)CCc1c[nH]c2ccccc12`?
Answer: Potency [1]: inactive; Potency [2]: inactive; Potency [3]: inactive; Potency [4]: inactive; Potency [5]: inactive; Potency [7]: inactive; Potency [6]: 67.7 µM (active)

Question: What does the source list for `CCC[CH2][Sn]([CH2]CCC)([CH2]CCC)[O]C(=O)c1ccccc1`?
Answer: Potency [1]: 1540 nM (active); Potency [2]: 486 nM (active); Potency [3]: inactive; Potency [4]: 19300 nM (active); Potency [5]: 686 nM (active); Potency [7]: inactive; Potency [6]: 0.172 µM (active)

Question: Which results are given for `C1CCC2CCCCC2C1` (stereo unspecified)?
Answer: Potency [1]: inactive; Potency [2]: inactive; Potency [3]: inactive; Potency [4]: inactive; Potency [5]: inactive; Potency [8]: inactive; Potency [7]: inactive; Potency [6]: inactive

Question: Which Potency [1] does the source give for `ClC1=C(Cl)C2(Cl)C3C(Cl)C=CC3C1(Cl)C2(Cl)Cl` (stereo unspecified) here?
Answer: inactive

Question: What about the Potency [2] of the same compound?
Answer: inactive

Question: What about the Potency [4] of the same compound?
Answer: inactive

Question: What about the Potency [5] of the same compound?
Answer: inactive

Question: What about the Potency [8] of the same compound?
Answer: inactive

Question: And the Potency [7]?
Answer: inactive

Question: What does the source list for `CC(=O)Nc1ccc2c(c1)Cc1ccccc1-2`?
Answer: Potency [1]: inactive; Potency [2]: inactive; Potency [4]: inactive; Potency [5]: inactive; Potency [8]: inactive; Potency [7]: inactive; Potency [6]: inactive

Question: For `CCc1nn(C)c(C(=O)NCc2ccc(C(C)(C)C)cc2)c1Cl`, which Potency [1] is on record?
Answer: 433 nM (active)

Question: And the Potency [2]?
Answer: 86.3 nM (active)

Question: And the Potency [3]?
Answer: inactive

Question: What about the Potency [4] of the same compound?
Answer: inactive

Question: And the Potency [7]?
Answer: inactive

Question: What about the Potency [6] of the same compound?
Answer: 0.0386 µM (active)

Question: Which results are given for `O=C/C(Cl)=C(/Cl)C(=O)O`?
Answer: Potency [1]: inactive; Potency [2]: inactive; Potency [3]: inactive; Potency [4]: inactive; Potency [6]: 38.6 µM (active)

Question: For `Clc1ccc(C(c2ccccc2Cl)C(Cl)(Cl)Cl)cc1` (stereo unspecified), which Potency [1] is on record?
Answer: inactive

Question: And the Potency [2]?
Answer: inactive

Question: And the Potency [3]?
Answer: inactive

Question: And the Potency [4]?
Answer: inactive

Question: What about the Potency [8] of the same compound?
Answer: inactive

Question: What about the Potency [7] of the same compound?
Answer: inactive

Question: And the Potency [6]?
Answer: inactive

Question: With `C[C@]12CC[C@@H]3c4ccc(OC(=O)N(CCCl)CCCl)cc4CC[C@H]3[C@@H]1CC[C@@H]2O` as the compound, how does the Potency [1] read?
Answer: inactive

Question: And the Potency [9]?
Answer: inactive

Question: What about the Potency [3] of the same compound?
Answer: inactive

Question: And the Potency [4]?
Answer: inactive

Question: What about the Potency [5] of the same compound?
Answer: inactive

Question: And the Potency [8]?
Answer: inactive

Question: And the Potency [7]?
Answer: inactive

Question: And the Potency [6]?
Answer: inactive

Question: For `O=[N+]([O-])c1c2ccccc2cc2ccccc12`, which Potency [1] is on record?
Answer: inactive

Question: What about the Potency [2] of the same compound?
Answer: inactive

Question: And the Potency [4]?
Answer: inactive

Question: And the Potency [7]?
Answer: inactive

Question: And the Potency [6]?
Answer: 67.8 µM (active)
